Laboratory results published in publication PMC4336329 (PLoS ONE, 2015).
Among all 310,000 compounds or so, about 14,000 (4.5%) showed an effect of 50% or more. Effects have a minus sign here. For the sample, strong results were picked, then their nearest neighbours and some compounds at random.

Each molecule was assayed against human ether-à-go-go-related gene (hERG) potassium channel (human, UniProt Q12809) (assay: primary screen, population patch clamp on CHO cells stably expressing hERG; higher = less effect of the substance).
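Also: peak tail current of the secondary pulse compared with the same well before compound.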

human ether-à-go-go-related gene (hERG) potassium channel, sequence (Q12809 whole entry, looked up): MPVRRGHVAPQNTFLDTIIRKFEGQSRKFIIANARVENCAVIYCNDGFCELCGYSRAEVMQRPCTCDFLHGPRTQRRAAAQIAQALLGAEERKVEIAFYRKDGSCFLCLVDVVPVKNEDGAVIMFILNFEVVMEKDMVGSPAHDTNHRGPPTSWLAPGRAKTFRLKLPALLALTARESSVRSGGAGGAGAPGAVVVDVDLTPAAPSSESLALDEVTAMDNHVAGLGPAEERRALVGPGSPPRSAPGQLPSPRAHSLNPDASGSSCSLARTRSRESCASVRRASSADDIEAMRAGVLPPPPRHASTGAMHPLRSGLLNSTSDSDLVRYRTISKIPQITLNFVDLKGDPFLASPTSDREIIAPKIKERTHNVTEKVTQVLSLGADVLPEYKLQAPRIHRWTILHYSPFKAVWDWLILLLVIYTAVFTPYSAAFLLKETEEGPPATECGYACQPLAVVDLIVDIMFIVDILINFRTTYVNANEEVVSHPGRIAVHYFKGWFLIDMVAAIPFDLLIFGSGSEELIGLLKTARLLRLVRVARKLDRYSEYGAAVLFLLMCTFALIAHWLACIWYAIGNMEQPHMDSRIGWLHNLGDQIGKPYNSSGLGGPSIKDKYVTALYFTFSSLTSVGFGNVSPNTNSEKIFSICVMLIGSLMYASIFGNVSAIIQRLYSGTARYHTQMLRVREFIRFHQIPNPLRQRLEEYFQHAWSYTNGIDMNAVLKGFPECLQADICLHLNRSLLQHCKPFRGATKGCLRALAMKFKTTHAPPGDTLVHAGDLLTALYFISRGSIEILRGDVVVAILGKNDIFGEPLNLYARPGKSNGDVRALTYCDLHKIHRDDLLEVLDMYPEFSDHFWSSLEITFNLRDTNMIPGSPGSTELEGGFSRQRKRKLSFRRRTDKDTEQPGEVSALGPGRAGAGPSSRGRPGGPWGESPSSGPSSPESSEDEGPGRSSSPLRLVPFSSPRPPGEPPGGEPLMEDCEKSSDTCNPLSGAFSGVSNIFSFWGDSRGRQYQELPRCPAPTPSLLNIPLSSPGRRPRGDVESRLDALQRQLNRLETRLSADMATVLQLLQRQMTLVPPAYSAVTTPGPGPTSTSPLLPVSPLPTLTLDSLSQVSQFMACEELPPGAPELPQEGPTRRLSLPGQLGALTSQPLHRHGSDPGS

Row | Structure (SMILES) | hERG current change (%, negative = inhibition) at 10uM
1 | COc1ccc(C(CC(=O)N2CCCC2)c2ccc(F)cc2)cc1 (stereo not drawn) | -71.5%
2 | O=C(CN1CCN(CCC(=O)Nc2ccccc2F)CC1)Nc1ccc(F)cc1 | -72.6%
3 | CC(C)c1ccc(NC(=S)NCCc2c[nH]c3ccccc23)cc1 | 10.8%
4 | CCOC(=O)C1(CC2CC2)CCN(Cc2cc(Cl)c(O)c(OC)c2)CC1 | -57.1%
5 | Cc1ccc(Cl)cc1N1CCN(CCN)CC1 | -0.374%
6 | CC1CN(CCCCSc2ccc(Cl)cc2)CC(C)O1.O=C(O)C(=O)O (stereo not drawn) | -31.6%
7 | COc1ccccc1OCC(=O)Nc1cccc(S(=O)(=O)NC2=NCCCCC2)c1 | -4.65%
8 | C=CCc1ccc(OCCCCN2CC(C)OC(C)C2)c(OC)c1.O=C(O)C(=O)O (stereo not drawn) | -25.8%
9 | O=C(Cn1cnc2c(cnn2-c2ccccc2)c1=O)Nc1cc(S(=O)(=O)N2CCOCC2)ccc1Cl | -32.2%
10 | Cc1nnc(SCC(=O)Nc2nc(-c3ccccc3)cs2)n1N | 2.68%
11 | CNC(=O)COc1coc(CN2CCN(Cc3ccccc3)CC2)cc1=O | 1.83%
12 | CCN(CC(=O)Nc1ccccc1OC)C(=O)c1ccccc1Sc1ccccc1C#N | 8.48%
13 | O=C(O)C1(c2ccccc2)CCN(S(=O)(=O)c2cccs2)CC1 | 5.95%
14 | CC(C)(C)NS(=O)(=O)c1cc(C(=O)Nc2sccc2C#N)ccc1Cl | 4.98%
15 | Cc1ccc(C)c(NC(=O)COC(=O)Cn2c(C)csc2=O)c1 | 6.84%
16 | O=C(CSc1nc(C2CC2)nc2sc3c(c12)CCCC3)NCc1ccco1 | -6.99%
17 | N/C(=N\OC(=O)Cc1ccc([N+](=O)[O-])cc1)c1ccc([N+](=O)[O-])cc1 | -24.4%
18 | Cc1ccc(S(=O)(=O)N2C(=O)/C(=C3\SC(=S)NC3=O)c3ccccc32)cc1 | 10%
19 | COc1ccc(/C=C/C(=O)Nc2cc(S(=O)(=O)N3CCCCC3)ccc2N2CCCCC2)cc1OC | 4.11%
20 | Cc1cccc(C(=O)N(CCc2ccccc2)Cc2ccccc2)c1[N+](=O)[O-] | 4.17%

Row | Structure (SMILES) | hERG current change (%, negative = inhibition) at 10uM
21 | O=C(O/N=C\c1ccc(N2CCOCC2)c([N+](=O)[O-])c1)c1ccc(F)cc1 | -6.14%
22 | CCOC(=O)C1C(=O)NC(c2ccccc2)=NC1c1ccc(OC)cc1 (stereo not drawn) | -12.2%
23 | COc1ccc(CNc2ncc(-c3ccc(F)cc3)n2C)c2ccccc12.O=C(O)C(=O)O | -35.1%
24 | Cc1ccc(S(=O)(=O)NC(CC(=O)NCC2CCCO2)c2ccco2)cc1 (stereo not drawn) | 24.9%
25 | O=C(COc1ccc(C(=O)O)cc1)Nc1cccc(C(F)(F)F)c1 | 22.5%
26 | COC(=O)c1ccc(OCC(O)CNCC(c2ccc(OC)cc2)N(C)C)c(OC)c1 (stereo not drawn) | -21.4%
27 | COc1ccc(C(=O)/C=C/c2cn(CC(O)CN3CCOCC3)c3ccccc23)cc1 (stereo not drawn) | 3.55%
28 | Cc1ccc(NC(=O)c2ccccc2NS(=O)(=O)c2ccc(F)cc2)cc1S(=O)(=O)N1CCCCC1 | 3.17%
29 | COCCNC(=O)/C(C#N)=C/c1c(N2CCN(c3ccccc3)CC2)nc2ccccn2c1=O | -20.7%
30 | Cc1ccsc1C(=O)C1CCCN(Cc2cccc(OCCO)c2)C1 (stereo not drawn) | -16.3%
31 | O=C(O)CCc1nc2cc(C(F)(F)F)ccc2n(Cc2ccccc2)c1=O | 23.8%
32 | Cc1ccc(-c2nc3cnccn3c2Nc2ccc3c(c2)OCO3)o1 | -52.7%
33 | CCOC(=O)Cc1cc(C)[nH]c1C(=O)OCC | -5.81%
34 | O=C(NCc1ccco1)C1CCN(Cc2ccc(F)cc2)CC1.O=C(O)C(=O)O | -15.4%
35 | COc1ccccc1CNS(=O)(=O)c1cc(-c2cc(C)no2)ccc1C(C)C | 5.07%
36 | Cc1cccc(N2C(=O)CN(Cc3sccc3C)C2=S)c1 | -7.83%
37 | CCOc1ccc(N(C(=O)CNC(=O)c2ccco2)C(C(=O)NC2CCCC2)c2ccncc2)cc1 (stereo not drawn) | -10.7%
38 | COc1ccc(CNC(=O)C(=O)N2CCC3(CC2)OCCN3S(=O)(=O)c2ccc(C)cc2)cc1 | -29.9%
39 | CN(c1ccc(OCC(=O)N2CCN(c3ccc(F)cc3)CC2)cc1)S(=O)(=O)c1cccs1 | -58.7%
40 | O=C(O)C(=O)O.c1ccc(OCCN2CCN(C(c3ccccc3)c3ccccc3)CC2)cc1 | -14.6%

Row | Structure (SMILES) | hERG current change (%, negative = inhibition) at 10uM
41 | COc1ccccc1C(=O)Nc1ccnn1C1CCN(Cc2cn(C)c3ccccc23)CC1 | -83.6%
42 | O=C1CN(C(=O)CN2CCCCC2)C(c2ccccc2)c2cc(Br)ccc2N1 (stereo not drawn) | -66.5%
43 | CC1CC(C)CN(CCC(=O)Nc2ccc(Br)cc2)C1.Cl (stereo not drawn) | -53.5%
44 | Cc1cccc(Nc2nc(N)nc(CN3CCN(c4ccc(F)cc4)CC3)n2)c1 | -73.3%
45 | O=C(CN1C(=O)COc2ccccc21)NCCN1CCCC1 | 13.6%
46 | CCCCCCNS(=O)(=O)c1ccc(OC)c(OC)c1 | -11%
47 | COc1ccc(CNC(=O)N2CCN(c3ccc(F)cc3)CC2)cc1Cl | -26.1%
48 | CC1CCN(C(=O)CNC(=O)Cc2ccccc2)CC1 | 9.53%
49 | O=C(CSc1nnc(-c2cccnc2)n1Cc1ccco1)NCc1ccc2c(c1)OCO2 | -33.2%
50 | Cc1cc(NCCCn2ccnc2)n2nc(C)c(-c3ccccc3)c2n1 | -72.8%
51 | O=C(CSc1ncn(-c2ccccc2)n1)c1cccs1 | -3.5%
52 | CC(Oc1ccccc1)C(=O)N=C1SC2CS(=O)(=O)CC2N1Cc1ccc(F)cc1 (stereo not drawn) | -24.6%
53 | O=C(O)CC1c2ccccc2CCN1S(=O)(=O)c1ccccc1 (stereo not drawn) | -1.51%
54 | Cc1nc(N2CCOCC2)c2oc3ccccc3c2n1 | -9.35%
55 | CCCCN(C)CCC(=O)Nc1ccc(OC)cc1OC | 5.11%
56 | CC(=O)c1ccc(N(C(=O)c2csnn2)C(C(=O)NC2CCCC2)c2ccccc2)cc1 (stereo not drawn) | -54.9%
57 | COc1cccc(C2C(C(=O)Nc3ccc(C)cc3C)=C(C)Nc3ncnn32)c1OC (stereo not drawn) | 7.02%
58 | CCOCCCNC(=O)Cc1ccc(OC)c(OC)c1 | 14.1%
59 | C/C(=N\NC(=O)c1ccco1)c1cc(Cl)sc1Cl | -6.11%
60 | CCOc1ccc2nc(N(CCN(C)C)C(=O)/C=C/c3cccs3)sc2c1.Cl | 4.24%
